Laboratory results: PubChem BioAssay (Tox21)
Inconclusive results are not listed. The source made the active and inactive calls. Unless noted, calls come from the whole dose curve; as a rule, active = well fitted curve in the direction sought with a large enough effect in the repeat runs; inconclusive = weak or mixed curves; inactive = no such curve, though single readings can be large; an effect the other way counts as inactive or inconclusive.

What was measured:
[1] = qHTS assay to identify small molecule agonists of the estrogen receptor alpha (ER-alpha) signaling pathway in the presence of an antagonist - cell viability counter screen (AID 1259386);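 note: series mostly up to about 92 µM; cells exposed to compounds for 22 h at 37 °C before the viability read; nearly all actives have a fitted effect of over 30% in size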
Summary of the method: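 Steps: 5-day stripped-FBS culture; seed and incubate 24hr; add ICI-182,780 (10.0nM final); pin 15-point compound titration; incubate 22hr at 37C; add CellTiter-Fluor at 21hr; read fluorescence.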

[2] = target: Progesterone receptor (Homo sapiens) (UniProt P06401); assay: qHTS assay to identify small molecule agonists of the progesterone receptor (PR) signaling pathway (AID 1346784; calls by dose curve; note: nearly all actives have a fitted effect of over 30% in size)
Summary of the method: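 Compounds were tested for PR agonism in HEK 293T cells bearing a beta-lactamase gene under UAS control. Treatment lasted 16 hr at 37C; signal came from fluorescence of a FRET substrate.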

[3] = qHTS assay to identify small molecule antagonists of the progesterone receptor (PR) signaling pathway - cell viability counter screen (AID 1346798); note: series mostly up to about 92 µM; nearly all actives have a fitted effect of over 50% in size
Summary of the method: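 Following a 4 hr attachment, PR-UAS-bla HEK293T cells in charcoal-stripped FBS medium were exposed to compounds with R5020 for 16 hr; CellTiter-Glo was added and luminescence read after 30 min at room temperature.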

[4] = qHTS assay to identify small molecule agonists of the progesterone receptor (PR) signaling pathway - cell viability counter screen (AID 1346799; calls by dose curve; note: nearly all actives have a fitted effect of over 45% in size)
Summary of the method: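 Here, 3,000 PR-UAS-bla HEK293T cells per well were treated with compounds for 16 hr after a 6 hr preincubation at 37C and 5% CO2; cell viability is the CellTiter-Glo luminescence signal.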

[5] = qHTS assay to identify small molecule antagonists of the TGF-beta/Smad signaling pathway - cell viability counter screen (AID 1346824); note: nearly all actives have a fitted effect of over 50% in size
Summary of the method: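 Cytotoxicity counter-screen run in the same wells as the beta-lactamase Smad reporter read: CellTiter-Glo luminescence after 30 min at room temperature. HEK 293T SBE-bla cells had 5 hr compound exposure at 37 C with TGF-beta1 (0.25 ng/mL stock).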

[6] = qHTS assay to identify small molecule agonists of the TGF-beta/Smad signaling pathway - cell viability counter screen (AID 1346829); note: top concentration of the series differs between compounds; nearly all actives have a fitted effect of over 45% in size
Summary of the method: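 Here the cytotoxicity of library compounds is measured in SBE-bla HEK 293T cells treated for 5 hr, using CellTiter-Glo added to wells already read for the beta-lactamase reporter.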

[7] = qHTS assay to identify small molecule agonists of the TGF-beta/Smad signaling pathway (AID 1346859; active = well fitted activation curve with a large enough effect in the signal ratio in the repeat runs, not every such curve was filed as active; the % refers to the signal ratio; note: series mostly up to about 77 µM)
Summary of the method: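 Each well held 4,000 SBE-bla HEK 293T cells incubated overnight before compound addition; 5 hr later the cleavable FRET substrate went on for 2 hr at room temperature, and fluorescence was read at two emissions.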

[8] = target: Thyrotropin-releasing hormone receptor (Homo sapiens) (UniProt P34981); assay: qHTS assay to identify small molecule antagonists of the thyrotropin-releasing hormone receptor (TRHR) signaling pathway (AID 1346877; active = well fitted inhibition curve with a large enough effect in the repeat runs, not every such curve was filed as active; note: series mostly up to about 51 µM)
Summary of the method: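 Human TRHR in HEK293 cells; inhibition of the intracellular calcium rise triggered by 1 nM TRH was followed by fluorescence over 3 min. Compounds were run at 15 concentrations, three replicates each.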

[9] = target: Thyrotropin-releasing hormone receptor (Homo sapiens) (UniProt P34981); assay: qHTS assay to identify small molecule agonists of the thyrotropin-releasing hormone receptor (TRHR) signaling pathway (AID 1346891; calls by dose curve; note: series mostly up to about 58 µM)
Summary of the method: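 Screening of agonists relied on calcium signalling in HEK293 cells expressing human TRHR: dye loading 2 h at 37 °C preceded compound addition and a 3-min fluorescence time course.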

[10] = Human pregnane X receptor (PXR) small molecule agonists, qHTS cell viability counter screen (AID 1346977); note: nearly all actives have a fitted effect of over 50% in size
Summary of the method: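 Tox21 qHTS format; PXR-Luc HepG2, 2,000/well, charcoal-stripped FBS 5%. Cpd exposure 24hr. Read: CellTiter-Fluor fluorescence, multiplexed with luciferase.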

[11] = Caspase-3/7 induction in HepG2 cells by small molecules, qHTS assay (AID 1346978); note: nearly all actives have a fitted effect of over 15% in size
Summary of the method: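 Caspase-3/7 induction was measured by Caspase-Glo 3/7 luminescence (30 min, room temperature) after a 17 hr compound exposure of wild-type HepG2 cells seeded at 2,000 per well and pre-incubated 5 hr.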

[12] = Caspase-3/7 induction in CHO-K1 cells by small molecules, qHTS assay (AID 1346980); note: nearly all actives have a fitted effect of over 15% in size
Summary of the method: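 Luminescent Caspase-Glo 3/7 read (30min, room temperature) quantified apoptosis induction. Cells were wild-type CHO-K1, treated with compound for 17hr at 37 C and 5% CO2.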

[13] = Caspase-3/7 induction in HepG2 cells by small molecules, qHTS cell viability counter screen (AID 1346981); note: series mostly up to about 92 µM; nearly all actives have a fitted effect of over 30% in size
Summary of the method: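 The parent HepG2 line is plated at 2,000 cells per well and rested 5 hr before compound pinning from DMSO stocks. Following a 16-hr treatment at 37 C, a fluorogenic live-cell substrate (CellTiter-Fluor) reports viability after 1 hr.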

[14] = target: Progesterone receptor (Homo sapiens) (UniProt P06401); assay: qHTS assay to identify small molecule antagonists of the progesterone receptor (PR) signaling pathway (AID 1346795; active = well fitted inhibition curve with a large enough effect in the signal ratio in the repeat runs, not every such curve was filed as active; the % refers to the signal ratio; note: potency is the fitted concentration of half-maximal effect)
Summary of the method: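 In HEK293T cells bearing the PR-UAS-bla reporter, compound effects on promegestone-driven (1 nM) beta-lactamase expression are assessed after 16 hr using a fluorescent FRET substrate incubated 2 hr at room temperature.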

[15] = Caspase-3/7 induction in CHO-K1 cells by small molecules, qHTS cell viability counter screen (AID 1346979); note: nearly all actives have a fitted effect of over 35% in size
Summary of the method: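 CellTiter-Fluor viability check, qHTS format: wild-type CHO-K1, 16hr compound treatment, 1hr reagent incubation, fluorescence read.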

[16] = target: Acetylcholinesterase (Homo sapiens) (UniProt P22303); assay: Acetylcholinesterase (AChE) small molecule antagonists: colormetric cell-based qHTS assay (AID 1347395; calls by dose curve; note: nearly all actives have a fitted effect of over 30% in size; note: potency is the fitted concentration of half-maximal effect)
Summary of the method: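 AChE inhibition read colorimetrically via DTNB–thiocholine in SH-SY5Y cells. Compound 30 min, substrate 90 min, both 37 C.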

[17] = target: Nuclear receptor subfamily 1 group I member 2 (Homo sapiens) (UniProt O75469); assay: Human pregnane X receptor (PXR) small molecule agonists, qHTS assay (AID 1346982); note: nearly all actives have a fitted effect of over 35% in size; note: potency is the fitted concentration of half-maximal effect
Summary of the method: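 After plating in 5% charcoal-stripped FBS and a 5 hr rest, PXR-Luc HepG2 cells received compounds in DMSO. Following 24 hr at 37 C, ONE-Glo was added and light output read.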

[18] = target: Nuclear receptor subfamily 1 group I member 2 (Rattus norvegicus) (UniProt Q9R1A7); assay: Rat pregnane X receptor (rPXR) activation by small molecules, qHTS assay (AID 1346983); conditions: rPXR luciferase reporter cells, One-Glo luminescence, 24 h; max activation: stronger effect = higher value; note: nearly all actives have a fitted effect of over 20% in size
Summary of the method: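 Luminescent readout (One-Glo luciferase, 30 min room temperature) followed 24 hr compound treatment at 37 C of rPXR cells plated 2,000 per well and preincubated 5hr; qHTS format with compounds delivered in DMSO.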

[19] = target: Nuclear receptor subfamily 1 group I member 2 (Homo sapiens) (UniProt O75469); assay: CYP3A4 induction through human pregnane X receptor (PXR) by small molecules, qHTS assay (AID 1346984); note: nearly all actives have a fitted effect of over 40% in size
Summary of the method: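 Human PXR activation is tracked via CYP3A4 promoter-luciferase in DPX-2 (HepG2) cells. Compounds treat cells for 24hr at 37C, and luminescence is read after One-Glo.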

[20] = target: Nuclear receptor subfamily 1 group I member 2 (Homo sapiens) (UniProt O75469); assay: Human pregnane X receptor (PXR) activation by small molecules, qHTS assay (AID 1346985); note: nearly all actives have a fitted effect of over 40% in size; note: potency is the fitted concentration of half-maximal effect
Summary of the method: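 DPX-2 cells (HepG2 co-transfected with a PXR response element and a CYP3A4-promoter luciferase construct) were seeded at 2,000 per well, rested 5 hr at 37C, then exposed to DMSO-dissolved compounds for 24 hr. Activation was read as luciferase luminescence.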
% is set by controls: 0 for no effect and ±100 for the full control effect.

Sequence of Thyrotropin-releasing hormone receptor (Homo sapiens) (P34981 whole entry, looked up): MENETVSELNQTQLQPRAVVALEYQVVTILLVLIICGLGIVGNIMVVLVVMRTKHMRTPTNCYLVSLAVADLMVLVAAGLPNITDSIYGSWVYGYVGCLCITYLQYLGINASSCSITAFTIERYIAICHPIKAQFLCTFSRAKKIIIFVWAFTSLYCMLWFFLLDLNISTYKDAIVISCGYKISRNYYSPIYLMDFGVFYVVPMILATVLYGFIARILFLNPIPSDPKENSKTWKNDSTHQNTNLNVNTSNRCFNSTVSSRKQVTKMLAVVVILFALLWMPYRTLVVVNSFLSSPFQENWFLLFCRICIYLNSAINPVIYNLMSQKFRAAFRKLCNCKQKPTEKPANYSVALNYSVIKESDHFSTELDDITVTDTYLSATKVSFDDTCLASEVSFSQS
Sequence of Nuclear receptor subfamily 1 group I member 2 (Homo sapiens) (O75469 whole entry, looked up): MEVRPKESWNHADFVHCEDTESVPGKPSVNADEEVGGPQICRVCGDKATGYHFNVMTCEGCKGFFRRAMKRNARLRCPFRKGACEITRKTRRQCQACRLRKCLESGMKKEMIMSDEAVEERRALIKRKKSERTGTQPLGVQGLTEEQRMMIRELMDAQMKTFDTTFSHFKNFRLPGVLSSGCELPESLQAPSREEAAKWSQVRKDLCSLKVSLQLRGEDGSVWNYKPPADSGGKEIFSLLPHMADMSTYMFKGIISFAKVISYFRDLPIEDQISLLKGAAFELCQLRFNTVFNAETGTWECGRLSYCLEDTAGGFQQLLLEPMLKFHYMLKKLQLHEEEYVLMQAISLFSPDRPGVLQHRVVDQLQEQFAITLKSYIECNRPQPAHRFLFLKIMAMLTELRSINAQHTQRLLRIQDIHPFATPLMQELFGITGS
Sequence of Nuclear receptor subfamily 1 group I member 2 (Rattus norvegicus) (Q9R1A7 whole entry, looked up): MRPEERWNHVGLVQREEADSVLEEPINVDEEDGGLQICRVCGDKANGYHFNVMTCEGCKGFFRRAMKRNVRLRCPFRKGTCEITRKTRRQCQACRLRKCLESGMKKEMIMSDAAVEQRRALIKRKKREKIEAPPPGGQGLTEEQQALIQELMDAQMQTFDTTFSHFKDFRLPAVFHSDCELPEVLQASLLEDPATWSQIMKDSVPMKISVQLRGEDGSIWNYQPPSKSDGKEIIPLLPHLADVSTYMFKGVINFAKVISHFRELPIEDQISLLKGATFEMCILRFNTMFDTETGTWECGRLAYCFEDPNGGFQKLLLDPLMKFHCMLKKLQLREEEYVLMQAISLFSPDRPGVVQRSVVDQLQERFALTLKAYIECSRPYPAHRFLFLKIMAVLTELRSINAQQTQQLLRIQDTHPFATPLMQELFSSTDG
Sequence of Progesterone receptor (Homo sapiens) (P06401 whole entry, looked up): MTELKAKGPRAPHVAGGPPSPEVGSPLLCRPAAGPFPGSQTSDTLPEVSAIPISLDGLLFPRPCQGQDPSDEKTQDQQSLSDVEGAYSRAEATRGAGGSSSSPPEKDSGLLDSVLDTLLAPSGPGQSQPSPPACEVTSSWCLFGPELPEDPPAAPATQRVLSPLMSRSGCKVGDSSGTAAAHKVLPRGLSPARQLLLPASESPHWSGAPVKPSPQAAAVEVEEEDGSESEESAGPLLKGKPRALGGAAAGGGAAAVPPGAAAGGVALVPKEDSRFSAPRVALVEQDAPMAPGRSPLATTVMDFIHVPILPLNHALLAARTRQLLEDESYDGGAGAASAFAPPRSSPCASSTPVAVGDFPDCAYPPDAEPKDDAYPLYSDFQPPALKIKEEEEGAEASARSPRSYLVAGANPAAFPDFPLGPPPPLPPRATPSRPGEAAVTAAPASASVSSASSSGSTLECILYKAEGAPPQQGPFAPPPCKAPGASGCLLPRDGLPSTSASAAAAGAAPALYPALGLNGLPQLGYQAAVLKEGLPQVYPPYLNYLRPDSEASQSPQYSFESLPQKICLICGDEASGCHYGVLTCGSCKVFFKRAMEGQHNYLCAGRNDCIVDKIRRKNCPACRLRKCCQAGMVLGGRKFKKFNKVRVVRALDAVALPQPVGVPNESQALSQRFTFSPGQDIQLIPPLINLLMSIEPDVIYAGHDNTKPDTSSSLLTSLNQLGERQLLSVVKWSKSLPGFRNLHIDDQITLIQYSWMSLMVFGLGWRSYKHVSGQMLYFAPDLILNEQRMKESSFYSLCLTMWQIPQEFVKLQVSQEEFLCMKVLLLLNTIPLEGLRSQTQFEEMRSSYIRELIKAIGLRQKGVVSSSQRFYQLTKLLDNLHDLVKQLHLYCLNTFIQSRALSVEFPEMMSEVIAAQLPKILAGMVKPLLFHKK
Sequence of Acetylcholinesterase (Homo sapiens) (P22303 whole entry, looked up): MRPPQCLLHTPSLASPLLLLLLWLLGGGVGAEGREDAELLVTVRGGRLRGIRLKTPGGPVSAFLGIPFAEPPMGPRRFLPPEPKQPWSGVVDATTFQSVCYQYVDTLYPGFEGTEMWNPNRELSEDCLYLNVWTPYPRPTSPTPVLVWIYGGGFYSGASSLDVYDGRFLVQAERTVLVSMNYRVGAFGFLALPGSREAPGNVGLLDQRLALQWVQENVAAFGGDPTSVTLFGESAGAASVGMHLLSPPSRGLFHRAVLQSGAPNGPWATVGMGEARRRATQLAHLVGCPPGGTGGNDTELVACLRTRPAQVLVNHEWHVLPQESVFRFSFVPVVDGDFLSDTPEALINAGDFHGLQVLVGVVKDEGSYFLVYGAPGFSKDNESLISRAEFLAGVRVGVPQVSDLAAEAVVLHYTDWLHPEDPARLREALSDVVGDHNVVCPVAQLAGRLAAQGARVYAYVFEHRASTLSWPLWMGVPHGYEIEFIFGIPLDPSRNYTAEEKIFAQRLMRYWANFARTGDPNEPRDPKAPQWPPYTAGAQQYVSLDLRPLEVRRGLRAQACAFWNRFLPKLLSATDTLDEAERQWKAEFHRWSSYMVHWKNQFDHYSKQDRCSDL

CCN(CC)c1nc(C)cc(OP(=S)(OC)OC)n1
inactive: Potency [1] | Potency [2] | Potency [3] | Potency [4] | Potency [5] | outcome [6] | outcome [7] | outcome [8] | outcome [9] | Potency [10] | Potency [11] | Potency [12] | Potency [13]

NC(=S)C(N)=S
inactive: Potency [1] | Potency [2] | Potency [14] | Potency [5] | outcome [6] | outcome [7] | Potency [10] | Potency [11] | Potency [15] | Potency [12] | Potency [13] | Potency [16]

CCOP(=S)(OCC)Oc1ncn(-c2ccccc2)n1
active: Potency [17] 27.3 µM | Potency [16] 31.7 µM
inactive: Potency [1] | Potency [2] | Potency [3] | Potency [4] | Potency [5] | outcome [6] | outcome [7] | outcome [8] | outcome [9] | Potency [10] | Potency [11] | Potency [15] | Potency [12] | Potency [13]

CC(=O)Nc1cc([As](=O)(O)O)ccc1O
inactive: Potency [1] | Potency [2] | Potency [3] | Potency [4] | Potency [5] | outcome [6] | outcome [7] | outcome [8] | outcome [9] | Potency [10] | Potency [11] | Potency [15] | Potency [12] | Potency [13] | Potency [17] | max activation [18] -4.41% | Potency [19] | Potency [20] | Potency [16]

CN1C(=S)CN=C(c2ccccc2)c2cc(Cl)ccc21
inactive: Potency [1] | Potency [2] | Potency [5] | outcome [6] | outcome [7] | outcome [8] | outcome [9] | Potency [10] | Potency [11] | Potency [15] | Potency [12] | Potency [13] | max activation [18] -0.756% | Potency [16]
active: Potency [14] 21.1 µM | Potency [17] 26.6 µM | Potency [20] 14.1 µM

CC(C(O)c1ccccc1)N(C)C/C=C/c1ccccc1 (stereo not given)
inactive: Potency [1] | Potency [2] | Potency [3] | Potency [4] | Potency [5] | outcome [6] | outcome [7] | Potency [11] | Potency [15] | Potency [12] | Potency [13] | Potency [17] | Potency [16]

COP(=S)(OC)Oc1c(Cl)cc(C)cc1Cl
active: Potency [14] 27.3 µM
inactive: Potency [1] | Potency [2] | Potency [5] | outcome [6] | outcome [7] | outcome [9] | Potency [10] | Potency [11] | Potency [15] | Potency [12] | Potency [13] | Potency [16]

COC(=O)c1ccccc1S(=O)(=O)NC(=O)N(C)c1nc(C)nc(OC)n1
inactive: Potency [1] | Potency [2] | Potency [3] | Potency [4] | Potency [5] | outcome [6] | outcome [7] | outcome [9] | Potency [10] | Potency [11] | Potency [15] | Potency [12] | Potency [13] | Potency [17] | Potency [16]

CNC(=O)N(C)c1nc2ccccc2s1
inactive: Potency [1] | Potency [2] | Potency [3] | Potency [4] | Potency [5] | outcome [6] | outcome [7] | outcome [8] | outcome [9] | Potency [10] | Potency [11] | Potency [15] | Potency [12] | Potency [13] | Potency [16]

OCCSCSCCO
inactive: Potency [1] | Potency [2] | Potency [3] | Potency [4] | Potency [5] | outcome [6] | outcome [7] | outcome [9] | Potency [10] | Potency [11] | Potency [15] | Potency [12] | Potency [13] | Potency [17] | Potency [16]

CN(C)CCc1ccc(O)cc1
inactive: Potency [1] | Potency [2] | Potency [3] | Potency [4] | Potency [5] | outcome [6] | outcome [7] | outcome [8] | outcome [9] | Potency [10] | Potency [11] | Potency [12] | Potency [13] | Potency [17] | max activation [18] -2.69% | Potency [19] | Potency [20] | Potency [16]

C=CC1CC=CCC1 (stereo not given)
inactive: Potency [1] | Potency [2] | Potency [14] | Potency [4] | outcome [6] | outcome [7] | outcome [8] | outcome [9] | Potency [10] | Potency [11] | Potency [15] | Potency [12] | Potency [13] | Potency [16]
